Test results published in ChEMBL document CHEMBL4513158, “CO-ADD screening of RKDF (India) compounds”.
Entries with a potency or affinity are not part of this list.

Key:
Staphylococcus aureus = conditions: Concentration 32 ug.mL-1; ASSAY_TEST Inhibition of Bacterial Growth; detection method Absorption (OD600); MEDIA CAMHB; plate type 384well; NBS; CORNING #3640; time 18 hr
Escherichia coli = conditions: Concentration 32 ug.mL-1; ASSAY_TEST Inhibition of Bacterial Growth; detection method Absorption (OD600); MEDIA CAMHB; plate type 384well; NBS; CORNING #3640; time 18 hr

Structure (SMILES)	Inhibition (Staphylococcus aureus) [%]	Inhibition (Escherichia coli) [%]
C=C[C@H]1[C@H](O[C@@H]2O[C@H](CO)[C@@H](O)[C@H](O)[C@H]2O)OC=C2C(=O)OCC[C@]21O [SWERTIAMARIN]	25.69	13.89
CN(C)C(=N)NC(=N)N.Cl [METFORMIN HYDROCHLORIDE]	23.29	–
